Test results from the supplement of paper PMC11732987, “Enantioselective OTUD7B fragment discovery through chemoproteomics screening and high-throughput optimisation” (Communications Chemistry, 2025).

compound: OC1CN(Cc2sccc12)C(=O)CCl; assay: log2 ratio of Biotin-Ahx-Ub-VS probe labelling (compound/DMSO); higher = less target engagement, active = hit call of the paper (q ≤ 0.05, log2 ratio ≤ -1); details: compound concentration: 50uM; treatment time: 3 h
Experimental: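 Round 2 competitive ABPP in HEK293T lysate. Purified HTC-D2B compounds were tested at 50 and 200 µM for 3 h, followed by Biotin-Ahx-Ub-VS enrichment and diaPASEF LC-MS/MS. Values are the average log2 ratio (compound/DMSO) from an unpaired t-test (n=3 treated, n=26 DMSO).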

UniProt O00487, sequence (O00487 whole entry): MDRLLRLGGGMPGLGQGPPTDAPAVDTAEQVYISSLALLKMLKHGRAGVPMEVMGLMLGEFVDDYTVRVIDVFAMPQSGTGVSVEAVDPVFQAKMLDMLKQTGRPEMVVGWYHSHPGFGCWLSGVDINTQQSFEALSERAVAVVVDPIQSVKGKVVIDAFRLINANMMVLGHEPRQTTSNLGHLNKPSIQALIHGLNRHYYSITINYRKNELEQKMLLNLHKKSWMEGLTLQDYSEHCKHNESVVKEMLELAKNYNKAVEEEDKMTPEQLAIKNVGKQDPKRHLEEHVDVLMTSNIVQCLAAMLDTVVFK
UniProt Q9H9J4, sequence (Q9H9J4 whole entry): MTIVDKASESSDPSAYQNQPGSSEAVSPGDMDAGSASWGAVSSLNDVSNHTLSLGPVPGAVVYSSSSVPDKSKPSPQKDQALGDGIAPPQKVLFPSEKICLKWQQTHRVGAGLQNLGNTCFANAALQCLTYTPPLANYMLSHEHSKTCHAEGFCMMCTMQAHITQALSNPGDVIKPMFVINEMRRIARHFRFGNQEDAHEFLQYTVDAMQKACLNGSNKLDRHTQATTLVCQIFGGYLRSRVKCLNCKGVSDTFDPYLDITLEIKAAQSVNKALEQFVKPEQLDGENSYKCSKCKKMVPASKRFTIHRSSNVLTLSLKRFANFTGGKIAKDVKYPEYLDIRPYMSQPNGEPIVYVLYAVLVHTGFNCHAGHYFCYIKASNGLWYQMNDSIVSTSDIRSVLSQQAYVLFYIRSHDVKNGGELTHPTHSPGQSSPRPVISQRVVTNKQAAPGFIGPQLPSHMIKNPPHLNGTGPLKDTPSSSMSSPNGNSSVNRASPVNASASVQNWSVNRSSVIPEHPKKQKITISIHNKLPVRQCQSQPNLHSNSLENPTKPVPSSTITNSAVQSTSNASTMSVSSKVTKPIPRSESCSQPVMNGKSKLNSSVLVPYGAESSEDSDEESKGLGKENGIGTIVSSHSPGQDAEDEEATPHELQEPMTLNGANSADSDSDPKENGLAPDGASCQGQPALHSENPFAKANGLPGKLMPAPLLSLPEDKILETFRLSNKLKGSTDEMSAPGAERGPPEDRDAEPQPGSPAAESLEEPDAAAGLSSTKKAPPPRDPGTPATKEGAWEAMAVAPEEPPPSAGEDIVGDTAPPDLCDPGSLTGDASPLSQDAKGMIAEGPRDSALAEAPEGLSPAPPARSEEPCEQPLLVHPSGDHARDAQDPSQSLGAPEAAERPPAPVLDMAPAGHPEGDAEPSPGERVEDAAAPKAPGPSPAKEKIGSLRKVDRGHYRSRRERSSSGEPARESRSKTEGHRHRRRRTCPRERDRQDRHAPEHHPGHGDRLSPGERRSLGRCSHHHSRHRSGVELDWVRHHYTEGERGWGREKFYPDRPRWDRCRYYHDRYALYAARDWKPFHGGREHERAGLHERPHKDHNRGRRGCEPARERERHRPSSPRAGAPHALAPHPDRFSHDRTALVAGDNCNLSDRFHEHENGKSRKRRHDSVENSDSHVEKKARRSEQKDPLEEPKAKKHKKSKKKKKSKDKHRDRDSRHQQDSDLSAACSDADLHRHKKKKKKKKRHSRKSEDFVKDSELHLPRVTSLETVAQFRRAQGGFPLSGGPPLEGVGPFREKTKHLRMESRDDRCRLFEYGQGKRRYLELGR
UniProt Q9UHP3, sequence (Q9UHP3 whole entry): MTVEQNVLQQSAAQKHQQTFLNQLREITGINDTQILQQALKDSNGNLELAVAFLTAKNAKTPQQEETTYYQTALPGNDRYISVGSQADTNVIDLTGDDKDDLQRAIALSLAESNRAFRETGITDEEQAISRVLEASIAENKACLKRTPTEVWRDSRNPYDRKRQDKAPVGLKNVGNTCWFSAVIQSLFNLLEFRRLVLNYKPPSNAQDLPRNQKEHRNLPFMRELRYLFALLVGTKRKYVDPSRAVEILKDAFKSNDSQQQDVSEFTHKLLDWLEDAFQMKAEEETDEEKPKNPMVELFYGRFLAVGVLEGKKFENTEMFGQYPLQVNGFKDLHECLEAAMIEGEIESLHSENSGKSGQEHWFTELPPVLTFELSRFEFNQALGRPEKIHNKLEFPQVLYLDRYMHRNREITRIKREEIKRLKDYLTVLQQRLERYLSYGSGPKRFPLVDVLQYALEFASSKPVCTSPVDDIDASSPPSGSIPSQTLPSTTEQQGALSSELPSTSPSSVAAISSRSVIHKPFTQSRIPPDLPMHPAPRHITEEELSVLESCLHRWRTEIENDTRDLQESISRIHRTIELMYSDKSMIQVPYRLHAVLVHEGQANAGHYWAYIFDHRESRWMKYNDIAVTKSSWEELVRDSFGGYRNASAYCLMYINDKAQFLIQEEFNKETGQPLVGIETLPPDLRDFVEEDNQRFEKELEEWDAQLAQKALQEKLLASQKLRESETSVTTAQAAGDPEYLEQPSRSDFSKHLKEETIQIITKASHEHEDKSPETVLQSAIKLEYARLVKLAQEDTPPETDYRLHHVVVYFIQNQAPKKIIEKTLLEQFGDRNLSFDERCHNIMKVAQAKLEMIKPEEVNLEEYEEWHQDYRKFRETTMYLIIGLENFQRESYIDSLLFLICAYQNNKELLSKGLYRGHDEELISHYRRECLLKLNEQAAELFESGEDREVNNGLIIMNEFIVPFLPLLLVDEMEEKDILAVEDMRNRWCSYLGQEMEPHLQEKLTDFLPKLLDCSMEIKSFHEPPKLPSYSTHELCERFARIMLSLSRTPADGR
UniProt Q96JH7, sequence (Q96JH7 whole entry): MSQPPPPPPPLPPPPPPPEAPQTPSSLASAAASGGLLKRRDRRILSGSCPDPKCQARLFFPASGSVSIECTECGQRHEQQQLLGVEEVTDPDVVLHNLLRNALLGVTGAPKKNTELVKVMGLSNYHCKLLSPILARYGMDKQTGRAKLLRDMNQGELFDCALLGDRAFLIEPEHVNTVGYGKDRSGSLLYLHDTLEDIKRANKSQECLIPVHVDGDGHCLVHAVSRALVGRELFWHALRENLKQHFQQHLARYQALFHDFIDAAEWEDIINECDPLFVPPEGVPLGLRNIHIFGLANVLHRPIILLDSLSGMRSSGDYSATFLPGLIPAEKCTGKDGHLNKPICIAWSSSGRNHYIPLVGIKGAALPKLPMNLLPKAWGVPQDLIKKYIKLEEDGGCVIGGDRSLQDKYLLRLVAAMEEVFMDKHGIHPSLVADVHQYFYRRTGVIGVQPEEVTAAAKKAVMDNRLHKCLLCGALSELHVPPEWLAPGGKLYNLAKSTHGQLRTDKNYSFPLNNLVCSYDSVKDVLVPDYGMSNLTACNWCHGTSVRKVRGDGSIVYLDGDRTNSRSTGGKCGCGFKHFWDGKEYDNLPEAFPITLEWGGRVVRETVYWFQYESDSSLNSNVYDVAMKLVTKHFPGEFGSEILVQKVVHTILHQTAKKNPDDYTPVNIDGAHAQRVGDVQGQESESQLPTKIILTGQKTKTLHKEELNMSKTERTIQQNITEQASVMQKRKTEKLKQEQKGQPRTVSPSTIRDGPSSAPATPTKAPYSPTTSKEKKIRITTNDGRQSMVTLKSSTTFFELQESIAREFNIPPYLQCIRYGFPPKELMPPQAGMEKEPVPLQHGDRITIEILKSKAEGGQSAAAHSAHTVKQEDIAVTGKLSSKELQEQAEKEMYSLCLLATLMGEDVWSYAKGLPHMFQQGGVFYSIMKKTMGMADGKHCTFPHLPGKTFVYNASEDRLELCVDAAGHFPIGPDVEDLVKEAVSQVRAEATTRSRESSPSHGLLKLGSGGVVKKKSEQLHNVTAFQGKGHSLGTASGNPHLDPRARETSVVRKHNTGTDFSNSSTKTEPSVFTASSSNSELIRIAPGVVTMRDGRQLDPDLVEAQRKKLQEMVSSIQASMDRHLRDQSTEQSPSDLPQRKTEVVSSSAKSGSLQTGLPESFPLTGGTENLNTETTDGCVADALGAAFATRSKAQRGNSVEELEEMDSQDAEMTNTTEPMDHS
UniProt P54578, sequence (P54578 whole entry): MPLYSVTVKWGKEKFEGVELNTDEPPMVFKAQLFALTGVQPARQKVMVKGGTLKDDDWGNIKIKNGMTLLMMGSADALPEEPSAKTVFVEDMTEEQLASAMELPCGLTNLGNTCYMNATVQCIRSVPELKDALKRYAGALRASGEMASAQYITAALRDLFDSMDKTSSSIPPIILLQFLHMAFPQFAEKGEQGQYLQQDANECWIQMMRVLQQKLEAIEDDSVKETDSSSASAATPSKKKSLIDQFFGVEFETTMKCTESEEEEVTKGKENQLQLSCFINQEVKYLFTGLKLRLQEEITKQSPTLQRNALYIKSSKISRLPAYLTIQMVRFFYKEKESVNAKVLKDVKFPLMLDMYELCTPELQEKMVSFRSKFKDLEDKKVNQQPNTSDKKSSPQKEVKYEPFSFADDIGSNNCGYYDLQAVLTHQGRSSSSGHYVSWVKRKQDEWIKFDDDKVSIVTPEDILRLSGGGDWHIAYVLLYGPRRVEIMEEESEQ

log2 ratio of Biotin-Ahx-Ub-VS probe labelling, inactive:
USP19 (UniProt O94966) -0.389, UniProt O00487 0.0337, USP24 (UniProt Q9UPU5) -0.165, USP25 (UniProt Q9UHP3) 0.472, VCPIP1 (UniProt Q96JH7) -0.309, MINDY4 (UniProt Q4G0A6) 0.0365, USP14 (UniProt P54578) -0.385, USP42 (UniProt Q9H9J4) -0.224

same assay, conditions: compound concentration: 200uM; treatment time: 3 h

log2 ratio of Biotin-Ahx-Ub-VS probe labelling, inactive:
USP19 (UniProt O94966) -0.703, UniProt O00487 -0.128, USP24 (UniProt Q9UPU5) -0.557, USP25 (UniProt Q9UHP3) 0.301, VCPIP1 (UniProt Q96JH7) -0.285, MINDY4 (UniProt Q4G0A6) 0.686, USP14 (UniProt P54578) -0.604, USP42 (UniProt Q9H9J4) 0.0756
